The record followed here is publication PMC7862700, “An all-to-all approach to the identification of sequence-specific readers for epigenetic DNA modifications on cytosine”.

Holding throughout (test): DAPPL (digital affinity profiling via proximity ligation, sequencing); 10 mM Tris-HCl pH 7.5, 50 mM NaCl, 1 mM DTT, 4% glycerol, room temperature, 30 min; GST-TFs on glutathione beads, 16-mer random dsDNA library, 0.1% formaldehyde crosslink after washing; high values mean tight binding
Holding throughout (details): protein: recombinant; tags: N-terminal GST; dsDNA, one strand shown

In one experiment the target is T1, GABPA (Homo sapiens, UniProt Q06546 1-454).
T1 sequence: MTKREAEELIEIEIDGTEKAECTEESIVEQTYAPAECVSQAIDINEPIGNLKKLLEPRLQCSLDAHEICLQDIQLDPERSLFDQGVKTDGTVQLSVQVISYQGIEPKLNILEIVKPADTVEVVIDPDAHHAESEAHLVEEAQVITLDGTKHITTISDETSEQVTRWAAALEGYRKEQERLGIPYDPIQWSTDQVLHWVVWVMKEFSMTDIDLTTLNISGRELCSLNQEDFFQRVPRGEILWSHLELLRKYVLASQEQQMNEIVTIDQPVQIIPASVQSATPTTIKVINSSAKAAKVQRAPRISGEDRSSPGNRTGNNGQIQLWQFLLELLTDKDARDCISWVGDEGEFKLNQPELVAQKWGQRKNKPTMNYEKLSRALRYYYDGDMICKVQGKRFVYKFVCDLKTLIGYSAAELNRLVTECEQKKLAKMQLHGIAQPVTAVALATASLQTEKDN
In short, it runs like this: (§1)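 Binding signal is given per hexamer as its read frequency for a factor divided by its frequency in the tag-only sample. GST-fused human transcription factors were expressed in yeast, captured on glutathione beads, barcoded with DNA and pooled with that sample, then incubated with 200 nmole of a 16-mer random double-stranded DNA library in Tris/NaCl/DTT/glycerol buffer for 30 min at room temperature. The pools were then washed, crosslinked, proximity-ligated, amplified by PCR and sequenced on an Illumina NextSeq500.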

In another experiment the target is ELF1 (Homo sapiens, UniProt P32519 1-619). In short, it runs like this:
as §1

The next experiment deals with SPI1 (Homo sapiens, UniProt P17947 1-270). The method, boiled down:
as §1

Another experiment deals with SPIB (Homo sapiens, UniProt Q01892 1-262). The method, boiled down:
as §1

Another experiment concerns the target T2, FEV (Homo sapiens, UniProt Q99581 1-238).
T2 sequence: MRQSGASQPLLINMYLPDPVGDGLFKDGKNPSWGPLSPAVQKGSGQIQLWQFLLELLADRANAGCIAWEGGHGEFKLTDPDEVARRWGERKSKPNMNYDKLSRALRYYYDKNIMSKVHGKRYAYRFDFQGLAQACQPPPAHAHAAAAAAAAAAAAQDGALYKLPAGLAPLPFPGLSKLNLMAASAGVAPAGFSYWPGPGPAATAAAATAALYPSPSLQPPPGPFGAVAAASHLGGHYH
In short, it runs like this:
as §1

For a further experiment, the target named is ELF4 (Homo sapiens, UniProt Q99607 1-663). In short, it runs like this:
as §1

In another experiment the target is T3, ELK4 (Homo sapiens, UniProt P28324-2 1-405).
T3 sequence: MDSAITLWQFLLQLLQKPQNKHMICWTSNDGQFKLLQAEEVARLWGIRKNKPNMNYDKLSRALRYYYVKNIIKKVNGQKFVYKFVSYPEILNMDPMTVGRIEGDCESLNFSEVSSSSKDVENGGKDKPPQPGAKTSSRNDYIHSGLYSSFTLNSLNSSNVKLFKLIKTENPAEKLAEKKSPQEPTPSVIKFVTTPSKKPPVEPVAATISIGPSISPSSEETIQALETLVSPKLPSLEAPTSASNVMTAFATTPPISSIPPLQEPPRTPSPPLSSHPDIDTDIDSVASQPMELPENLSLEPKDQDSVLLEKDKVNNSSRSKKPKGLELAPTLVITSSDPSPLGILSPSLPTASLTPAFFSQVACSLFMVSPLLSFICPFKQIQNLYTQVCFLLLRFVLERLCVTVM
The method, boiled down: as §1

The target in the next experiment is T4, ETV2 (Homo sapiens, UniProt O00321 1-342).
T4 sequence: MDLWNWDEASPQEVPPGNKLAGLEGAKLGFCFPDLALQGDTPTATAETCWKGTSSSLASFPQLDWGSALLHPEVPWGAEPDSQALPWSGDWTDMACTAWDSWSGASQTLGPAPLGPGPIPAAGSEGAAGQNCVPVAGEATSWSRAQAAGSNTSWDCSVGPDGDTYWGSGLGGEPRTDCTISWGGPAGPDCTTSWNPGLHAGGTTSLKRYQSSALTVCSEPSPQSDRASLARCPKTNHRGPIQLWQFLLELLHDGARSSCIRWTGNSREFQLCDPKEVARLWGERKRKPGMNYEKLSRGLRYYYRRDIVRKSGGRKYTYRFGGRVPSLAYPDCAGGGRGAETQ
In short, it runs like this:
as §1

The next experiment concerns the target T5, ELF3 (Homo sapiens, UniProt P78545 1-371).
T5 sequence: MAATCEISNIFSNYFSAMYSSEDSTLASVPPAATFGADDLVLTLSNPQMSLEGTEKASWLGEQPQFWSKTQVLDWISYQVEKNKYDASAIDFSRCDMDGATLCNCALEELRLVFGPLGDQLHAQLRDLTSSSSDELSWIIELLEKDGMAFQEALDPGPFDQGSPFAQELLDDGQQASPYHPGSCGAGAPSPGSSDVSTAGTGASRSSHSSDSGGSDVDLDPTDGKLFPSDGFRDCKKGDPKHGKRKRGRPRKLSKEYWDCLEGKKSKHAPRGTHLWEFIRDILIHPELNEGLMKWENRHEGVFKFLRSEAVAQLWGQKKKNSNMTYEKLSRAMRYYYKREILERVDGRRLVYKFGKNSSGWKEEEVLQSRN
In short, it runs like this:
as §1

For the next experiment, the target named is T6, ERF (Homo sapiens, UniProt P50548 1-548).
T6 sequence: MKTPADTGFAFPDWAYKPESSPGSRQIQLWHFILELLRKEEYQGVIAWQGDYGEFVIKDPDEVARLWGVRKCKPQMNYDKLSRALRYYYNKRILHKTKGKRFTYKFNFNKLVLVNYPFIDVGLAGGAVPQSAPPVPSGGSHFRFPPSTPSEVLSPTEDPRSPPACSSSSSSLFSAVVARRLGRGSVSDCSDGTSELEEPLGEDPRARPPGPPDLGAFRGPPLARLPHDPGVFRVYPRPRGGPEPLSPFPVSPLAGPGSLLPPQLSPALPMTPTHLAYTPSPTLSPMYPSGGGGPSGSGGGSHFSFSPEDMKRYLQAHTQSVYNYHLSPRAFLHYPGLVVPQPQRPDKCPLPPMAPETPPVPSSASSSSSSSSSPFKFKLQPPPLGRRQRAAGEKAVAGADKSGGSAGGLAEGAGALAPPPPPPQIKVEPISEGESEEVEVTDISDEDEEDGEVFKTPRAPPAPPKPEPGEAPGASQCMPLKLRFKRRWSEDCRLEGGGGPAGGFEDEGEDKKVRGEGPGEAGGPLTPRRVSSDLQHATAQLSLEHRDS
The method, boiled down: as §1

A further experiment deals with T7, ETV3L (Homo sapiens, UniProt Q6ZN32 1-361).
T7 sequence: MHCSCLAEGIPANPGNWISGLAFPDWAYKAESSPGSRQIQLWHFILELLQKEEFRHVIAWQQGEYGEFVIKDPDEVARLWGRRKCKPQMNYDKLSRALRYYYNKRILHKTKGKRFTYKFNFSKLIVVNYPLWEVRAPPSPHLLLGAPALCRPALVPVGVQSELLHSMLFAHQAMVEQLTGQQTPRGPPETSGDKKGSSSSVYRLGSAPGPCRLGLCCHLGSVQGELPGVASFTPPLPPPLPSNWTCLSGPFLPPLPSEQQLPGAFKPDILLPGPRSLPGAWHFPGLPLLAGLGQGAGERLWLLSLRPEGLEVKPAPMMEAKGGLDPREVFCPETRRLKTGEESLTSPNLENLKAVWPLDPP
In short, it runs like this: as §1

The target of a further experiment is T8, SPDEF (Homo sapiens, UniProt O95238 1-335).
T8 sequence: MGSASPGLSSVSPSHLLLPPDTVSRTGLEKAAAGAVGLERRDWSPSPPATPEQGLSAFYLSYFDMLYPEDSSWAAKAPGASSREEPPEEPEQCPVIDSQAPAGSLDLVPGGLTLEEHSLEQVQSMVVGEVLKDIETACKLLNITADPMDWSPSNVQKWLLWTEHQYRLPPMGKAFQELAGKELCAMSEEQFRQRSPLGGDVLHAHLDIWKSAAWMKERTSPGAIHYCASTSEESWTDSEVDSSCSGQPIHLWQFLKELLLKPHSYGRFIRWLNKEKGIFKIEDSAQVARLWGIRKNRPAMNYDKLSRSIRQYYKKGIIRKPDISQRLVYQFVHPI
The method, boiled down: as §1

A further experiment deals with T9, ETV7 (Homo sapiens, UniProt Q9Y603 1-341).
T9 sequence: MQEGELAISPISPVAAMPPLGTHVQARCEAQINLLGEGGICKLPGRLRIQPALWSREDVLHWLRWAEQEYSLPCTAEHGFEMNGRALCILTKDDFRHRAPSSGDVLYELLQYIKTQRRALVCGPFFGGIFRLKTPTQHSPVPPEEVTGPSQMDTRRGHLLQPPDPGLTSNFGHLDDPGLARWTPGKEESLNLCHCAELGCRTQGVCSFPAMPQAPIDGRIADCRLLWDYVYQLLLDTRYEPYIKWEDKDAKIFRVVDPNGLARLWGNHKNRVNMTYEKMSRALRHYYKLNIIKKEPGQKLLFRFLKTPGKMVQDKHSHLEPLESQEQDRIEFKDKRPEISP
In short, it runs like this:
as §1

The target of the next experiment is T10, ELF5 (Homo sapiens, UniProt Q9UKW6-2 1-255).
T10 sequence: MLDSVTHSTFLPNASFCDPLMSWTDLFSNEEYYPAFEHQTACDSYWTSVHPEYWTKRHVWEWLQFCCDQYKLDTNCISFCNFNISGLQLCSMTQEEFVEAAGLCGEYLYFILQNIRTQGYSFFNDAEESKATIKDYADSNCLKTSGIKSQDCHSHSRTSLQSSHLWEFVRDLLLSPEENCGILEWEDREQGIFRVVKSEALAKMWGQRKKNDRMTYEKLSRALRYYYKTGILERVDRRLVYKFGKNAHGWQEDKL
The method, boiled down: as §1

Another experiment addresses T11, ETV3 (Homo sapiens, UniProt P41162-2 1-143).
T11 sequence: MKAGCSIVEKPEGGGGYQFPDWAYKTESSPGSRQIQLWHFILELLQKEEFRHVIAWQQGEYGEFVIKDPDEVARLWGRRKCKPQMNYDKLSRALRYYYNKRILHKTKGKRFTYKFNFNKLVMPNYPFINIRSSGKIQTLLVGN
The method, boiled down:
as §1

For another experiment, the target named is T12, ERG (Homo sapiens, UniProt P11308 1-479).
T12 sequence: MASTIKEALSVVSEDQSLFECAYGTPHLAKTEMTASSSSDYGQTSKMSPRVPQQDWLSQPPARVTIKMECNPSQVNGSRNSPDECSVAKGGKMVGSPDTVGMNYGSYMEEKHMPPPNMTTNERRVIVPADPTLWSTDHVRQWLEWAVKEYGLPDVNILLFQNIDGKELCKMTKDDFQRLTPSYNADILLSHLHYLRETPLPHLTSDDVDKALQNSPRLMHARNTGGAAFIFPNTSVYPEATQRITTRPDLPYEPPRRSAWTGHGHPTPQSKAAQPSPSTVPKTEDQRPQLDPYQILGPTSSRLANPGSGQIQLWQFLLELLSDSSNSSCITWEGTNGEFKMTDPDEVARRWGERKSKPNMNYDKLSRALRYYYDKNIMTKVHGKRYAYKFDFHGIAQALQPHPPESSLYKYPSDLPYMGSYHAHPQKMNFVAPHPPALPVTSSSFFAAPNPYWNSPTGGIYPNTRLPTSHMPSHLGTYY
In short, it runs like this:
as §1

ELF4, sequence (Q99607 whole entry): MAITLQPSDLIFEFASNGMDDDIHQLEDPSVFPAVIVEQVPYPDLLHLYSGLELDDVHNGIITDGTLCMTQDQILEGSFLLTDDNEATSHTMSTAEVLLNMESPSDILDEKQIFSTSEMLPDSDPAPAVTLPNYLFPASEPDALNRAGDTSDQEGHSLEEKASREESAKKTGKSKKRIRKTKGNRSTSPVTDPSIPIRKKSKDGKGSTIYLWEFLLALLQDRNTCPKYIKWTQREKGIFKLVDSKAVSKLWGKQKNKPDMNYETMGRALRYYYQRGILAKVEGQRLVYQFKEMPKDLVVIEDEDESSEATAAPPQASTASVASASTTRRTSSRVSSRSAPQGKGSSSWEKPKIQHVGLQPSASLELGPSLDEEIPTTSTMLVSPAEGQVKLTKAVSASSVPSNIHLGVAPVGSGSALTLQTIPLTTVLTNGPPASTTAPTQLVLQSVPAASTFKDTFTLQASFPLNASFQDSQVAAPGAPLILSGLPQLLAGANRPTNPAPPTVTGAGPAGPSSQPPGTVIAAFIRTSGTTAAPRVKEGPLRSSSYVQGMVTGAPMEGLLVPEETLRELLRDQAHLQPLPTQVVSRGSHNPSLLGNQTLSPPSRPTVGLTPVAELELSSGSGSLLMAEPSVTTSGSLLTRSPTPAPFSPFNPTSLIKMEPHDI
SPIB, sequence (Q01892 whole entry): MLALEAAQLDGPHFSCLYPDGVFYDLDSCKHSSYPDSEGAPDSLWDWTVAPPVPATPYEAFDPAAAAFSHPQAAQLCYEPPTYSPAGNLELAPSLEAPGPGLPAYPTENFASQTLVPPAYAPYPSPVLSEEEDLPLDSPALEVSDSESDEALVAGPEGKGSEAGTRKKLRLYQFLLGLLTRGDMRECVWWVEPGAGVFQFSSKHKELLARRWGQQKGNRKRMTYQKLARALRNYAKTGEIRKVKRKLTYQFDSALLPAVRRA
ELF1, sequence (P32519 whole entry): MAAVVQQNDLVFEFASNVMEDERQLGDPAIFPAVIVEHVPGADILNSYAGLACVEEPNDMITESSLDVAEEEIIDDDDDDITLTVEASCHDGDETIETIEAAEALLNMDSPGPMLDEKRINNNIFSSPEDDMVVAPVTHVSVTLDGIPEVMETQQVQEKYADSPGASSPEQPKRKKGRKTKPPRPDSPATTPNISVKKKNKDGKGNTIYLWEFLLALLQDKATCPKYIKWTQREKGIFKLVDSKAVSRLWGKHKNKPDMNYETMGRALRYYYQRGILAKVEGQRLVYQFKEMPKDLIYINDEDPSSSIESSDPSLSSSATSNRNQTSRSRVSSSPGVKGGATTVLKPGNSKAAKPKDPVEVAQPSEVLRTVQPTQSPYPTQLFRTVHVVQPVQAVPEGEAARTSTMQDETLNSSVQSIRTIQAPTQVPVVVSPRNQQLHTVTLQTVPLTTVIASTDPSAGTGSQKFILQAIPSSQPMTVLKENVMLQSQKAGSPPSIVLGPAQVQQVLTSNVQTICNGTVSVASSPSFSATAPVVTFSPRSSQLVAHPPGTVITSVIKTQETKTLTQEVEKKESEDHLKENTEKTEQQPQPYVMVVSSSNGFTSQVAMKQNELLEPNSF

TCGCGG: the binding signal was 1.07 fold enrichment (6-mer frequency, TF over GST control) with GABPA; 1.02 fold enrichment (6-mer frequency, TF over GST control) in the experiment with ELF1; 1 fold enrichment (6-mer frequency, TF over GST control) in the experiment with SPI1; 1.02 fold enrichment (6-mer frequency, TF over GST control) in the experiment with SPIB; 1.02 fold enrichment (6-mer frequency, TF over GST control) with FEV; 1.03 fold enrichment (6-mer frequency, TF over GST control) with ELF4. Moreover, the binding signal is 1.05 fold enrichment (6-mer frequency, TF over GST control) in the experiment with ELK4; 1.11 fold enrichment (6-mer frequency, TF over GST control) with ETV2; 1.03 fold enrichment (6-mer frequency, TF over GST control) in the experiment with ELF3; 1.09 fold enrichment (6-mer frequency, TF over GST control) with ERF; 1.04 fold enrichment (6-mer frequency, TF over GST control) with ETV3L; 1.01 fold enrichment (6-mer frequency, TF over GST control) with SPDEF. Also, the binding signal in the experiment with ETV7 is 1.02 fold enrichment (6-mer frequency, TF over GST control); with ELF5 it was 1 fold enrichment (6-mer frequency, TF over GST control); with ETV3, 1.04 fold enrichment (6-mer frequency, TF over GST control).
For the sequence GTTGAA, in the experiment with ELK4, the binding signal was 1.01 fold enrichment (6-mer frequency, TF over GST control).
Consider AGGTAC, for which the binding signal with ELF4 was 1.01 fold enrichment (6-mer frequency, TF over GST control).
In the case of GCCATT, the binding signal is 1.01 fold enrichment (6-mer frequency, TF over GST control) with ERG; 1.03 fold enrichment (6-mer frequency, TF over GST control) with SPI1; 1.02 fold enrichment (6-mer frequency, TF over GST control) with ELF4; 1.07 fold enrichment (6-mer frequency, TF over GST control) with ELK4; 1.03 fold enrichment (6-mer frequency, TF over GST control) with ERF.
